# “And” between values parts separate entries of the source, which are not always exact repeats. Equal entries are not always repeated. In all, about 420,000 compounds went through this assay and about 50,000 (12%) were called active. About 26% were inconclusive and are not listed. Shown is part of a subset that was picked to be rich in actives. A number with no mark means an inactive call. The call rests on the fitted dose curve; in most records, active means well fitted inhibition curve with a large enough effect; inconclusive means small, poorly fitted or top-dose-only effect; inactive means flat fitted curve, though single readings scatter.
# Assay: qHTS for Inhibitors of human tyrosyl-DNA phosphodiesterase 1 (TDP1): qHTS in cells in presence of CPT; further: nearly all actives have a fitted effect of over 55% in size
# Settings: chicken DT40 Tdp1-/-;hTDP1 cells + 20 nM CPT, ATP luminescence, 48 h; series mostly up to 46.2 µM; activity change, negative = growth inhibition: at the top concentration
# How it was run: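 Chicken DT40 Tdp1-/- cells stably complemented with human TDP1 were seeded at 400 cells/well in medium containing 20 nM camptothecin, exposed to pin-transferred compounds, and grown at 37 °C for at least 48 hr. Viability was read as ATP luminescence.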
# On the % scale 0 is the no-effect control and ±100 the full control effect; potency means the concentration at half of the fitted maximal effect.
Compound,"activity change, negative = growth inhibition",Potency
Cn1c(=O)c(CCc2ccccc2)nc2cnc(Nc3ccccc3)nc21,6.87%,–
COc1ccc(-c2csc(C(O)c3cccc(Cl)c3)n2)cn1 (stereo unspecified),–,16.4 µM (active)
CCOC(=O)CSc1ncc(-c2cccc(Cl)c2)cn1,-18.1%,–
COC(=O)c1ccc(NCc2cc(O)ccc2O)cc1,–,4.61 µM (active)
O=c1[nH]c(NCCO)nnc1Cc1ccc(Cl)cc1,0.596%,–
CCCCn1nnnc1C1(C)CCC(=O)N1Cc1ccc(OC)c(OC)c1 (stereo unspecified),-11.6%,–
O=C(CCN1C(=O)c2ccccc2C1=O)Nc1cccc(F)c1,-3.34%,–
CC/C(=N\NC(=O)c1c(C)nc2ccccn12)c1ccc(Cl)cc1,-18.7%,–
CCOC(=O)C(C)n1cnc2c(nnn2-c2ccc(F)cc2)c1=O (stereo unspecified),-2.15%,–
CCOc1ccc(C(CC(=O)O)NC(=O)Cc2ccccc2)cc1OC (stereo unspecified),9.07%,–
Cc1ccc(-c2cc(N)n(Cc3cccc(Cl)c3)n2)cc1,-22.3%,–
COc1ccc(-c2nc(N)sc2C2(O)C(=O)Nc3c(Br)cc(F)cc32)cc1OC (stereo unspecified),0.824%,–
CCOC(=O)C(=CNc1cccc(C)n1)C(=O)OCC,-1.85%,–
CCOC(=O)c1ccccc1NC(=O)c1nn(-c2ccc(OC)c(Cl)c2)c(=O)c2c1c1ccccc1n2C,13.7%,–
COc1cc(OC)c(N(C)C(=O)c2cc3c(=O)oc4ccccc4c3s2)cc1Cl,4.07%,–
COc1ccc(S(=O)(=O)N2CCC(C(=O)NCCC(=O)Nc3ccccc3OC)CC2)cc1,-19%,–
COc1ccc(CCNC(=O)COC(=O)c2ncc(Cl)c(Cl)c2Cl)cc1OC,-11.5%,–
CCN(CC)c1nc(-c2ccccc2)cc(C(F)(F)F)c1C#N,-4.95%,–
COC(=O)c1cccc(C(=O)N2CCCC(Nc3ccc4c(c3)OCCO4)C2)c1 (stereo unspecified),-15.5%,–
O=S(=O)(c1cccc(-c2nnc3n2CCCCC3)c1)N1CCOCC1,-17.9%,–
Cc1ccccc1N1CCN(C2CCCN(C(=O)c3ocnc3C)C2)CC1 (stereo unspecified),-9.73%,–

Compound,"activity change, negative = growth inhibition",Potency
CCN(CC(=O)Nc1cc(Cl)ccc1C)C(=O)CSCc1ccc(C)cc1,–,1.3 µM (active)
Cc1ccc(-c2nc3ccccn3c2Nc2c(C)cccc2C)o1,–,16.4 µM (active)
CC(C)(C)OC(=O)NCCCCCC(=O)N/N=C/c1coc2ccccc2c1=O,-26.3%,–
O=C(C[C@H]1C/C=C\C[C@@H](NC(=O)OCC2c3ccccc3-c3ccccc32)C(=O)O[C@@H](c2ccccc2)CNC1=O)N[C@H](CO)Cc1ccccc1,–,10.3 µM (active)
Cc1cc(NC(=O)c2ccc(-c3ccc(Cl)cc3)o2)cc(-c2nc3ncccc3o2)c1O,0.843%,–
O=C(C1CCCO1)N1CCN(C(=O)C23CC4CC(CC(C4)C2)C3)CC1 (stereo unspecified),-21.8%,–
O=C(CSc1ncnc2sccc12)NC1CCS(=O)(=O)C1 (stereo unspecified),8.81%,–
CC(=O)Oc1cc2c(C(=O)NCCN3CCOCC3)c(C)oc2c2ccccc12,–,18.4 µM (active)
COCCn1c(=O)[nH]c(=O)c2cc(C(=O)c3cc(OC)ccc3O)cnc21,-23.3%,–
Fc1ccc(CNc2nc3ccccc3n3nnnc23)cc1,0.303%,–
COC(=O)C1=C(N)Oc2c(oc(CO)cc2=O)C1c1c(F)cccc1Cl (stereo unspecified),-3.14%,–
COc1ccc(NS(=O)(=O)c2cccc(C(=O)NCCc3ccc(S(N)(=O)=O)cc3)c2)cc1,-12.7%,–
CC(C)(C)NC(=O)C(=O)NCc1ccncc1,36.2%,–
COC(=O)C[C@@H]1C=C[C@@H](NC(=O)c2cccnc2)[C@@H](CO)O1,2.13%,–
O=C(Nc1c(C(=O)N2CCN(c3ccc(F)cc3)CC2)oc2ccccc12)c1ccco1,–,16.4 µM (active)
COC(=O)Nc1nc2ccc(Sc3ccccc3)cc2[nH]1,–,651 nM (active) and 360 nM (active) and 517 nM (active)
O=C(NCC1Cc2cc(F)cc(-c3cnccn3)c2O1)C1COc2ccccc2O1 (stereo unspecified),16.4%,–
CCCOc1ccc(C(=O)Nc2ccc3oc(-c4cccc(Cl)c4Cl)nc3c2)cc1,–,8.2 µM (active)
CCNC(=O)C1(C)CCCN1C(=O)c1ccc(N(C)C)cc1 (stereo unspecified),-2.17%,–
Cc1ccc(-n2ncc3c(NCCCn4ccnc4)ncnc32)cc1Cl,–,20.6 µM (active)
COc1ccc(-n2c(Cc3cccn3C)nnc2SCC(=O)Nc2cc(C)cc(C)c2)cc1,2.23%,–

Compound,"activity change, negative = growth inhibition",Potency
Cc1[nH]c(C)c(S(=O)(=O)N2CCC(C)CC2)c1C(=O)N1CCCC1,-6.25%,–
Cc1ccc(-c2nnc3c4ccccc4c(C)nn23)cc1NC(=O)c1cccc(Br)c1,-2.49%,–
Fc1cccc(Cl)c1COc1ccc(-c2nnco2)cc1,-8.97%,–
CC(C)c1ccc(NC(=O)c2cc(S(=O)(=O)N3CCc4ccccc4C3)ccc2F)cc1,-23%,–
O=S(=O)(c1ccc(Br)cc1)N1CCC(c2nc3ccccc3[nH]2)CC1,–,18.4 µM (active)
O=C(CSC(=S)N1CCOCC1)c1cc(Br)cc(Br)c1O,4.78%,–
CC(=O)Nc1ccc(S(=O)(=O)NCCC(=O)N2CCN(c3ccccc3Cl)CC2)cc1,–,20.6 µM (active)
COC(=O)C1(C)NC(c2ccc(C)cc2)C2C(=O)N(c3ccc(F)cc3)C(=O)C21 (stereo unspecified),-1.12%,–
CCc1nnc(NS(=O)(=O)c2ccc(N=Cc3c(C)[nH]n(-c4ccc(C)cc4)c3=O)cc2)s1,–,11.6 µM (active)
COC(=O)COc1ccc(S(=O)(=O)Nc2ccc(NC(C)=O)cc2)cc1,-10.2%,–
CCN(CC(=O)Nc1c(F)cccc1F)C(=O)c1cnc(C)cn1,1.54%,–
COc1cccc(NC(=O)CN(C)C(=O)CSC(=S)N2CCCC2)c1,2.73%,–
Cc1nn(C)c(C)c1S(=O)(=O)N1CCC(CO)(Cc2ccc(Cl)cc2)CC1,-0.289%,–
COc1ccc(-n2nnnc2-c2nc3ccccc3s2)cc1,–,inactive
NC(=O)c1ncc(C(F)(F)F)cc1Oc1ccc(F)cc1,0.776%,–
CCc1cc2c(SCC(=O)Nc3ncc(Cl)c(C)c3Cl)ncnc2s1,-29.6%,–
CCCCN(C(=O)CCNC(=O)NC12CC3CC(CC(C3)C1)C2)c1c(N)n(CCCC)c(=O)[nH]c1=O,-12.9%,–
O=C(COC(=O)c1ncc(Cl)c(Cl)c1Cl)NNC(=O)c1ccccc1,-26.2%,–
CCOC(=O)c1c(NC(=S)NC(=O)/C=C/c2cccs2)sc(C)c1C,–,20.6 µM (active)
